# Experimental data as given in PubChem BioAssay.
# Activity calls are given as the source filed them. Cut-off read from the data, not from the text of the source: active = inhibition above about 30%; inactive = the rest.
# Tested on: transactivating tegument protein VP16 (Human herpesvirus 1), Gal4-VP16 luciferase reporter
# Assay: VP16 transactivation inhibitors, counter-screen for SRC3 inhibitor project, cell-based, luminescence, high throughput (AID 588794)
# Details: mammalian cells, VP16-driven luciferase reporter luminescence; at 3.6 µM; stronger effect = higher value
row,SMILES,inhibition
1,CN1OC[C@@H]2CN(C(=O)c3ccc(-c4ccccc4)cc3)[C@H](c3ccc(-c4cccc(F)c4)cc3)C[C@@H]21,18.4% (inactive)
2,CCn1cc(C(=O)NCc2ccco2)c(=O)c2cc(S(=O)(=O)N3CCCCCC3)ccc21,23.5% (inactive)
3,CC(C)C[C@H](NC(=O)c1[nH]cnc1C(=O)N[C@@H](Cc1ccccc1)C(=O)OC(C)(C)C)C(=O)OC(C)(C)C,2.92% (inactive)
4,Clc1ccc(-c2noc(CSc3nnc(-c4ccncc4)n3-c3ccccc3)n2)cc1,8.1% (inactive)
5,Cc1ccc(C)c(N2CCN(C(=O)C34CC5CC(C3)CC(n3nnc(C)n3)(C5)C4)CC2)c1,29.6% (active)
6,Cc1ccc(Cl)cc1N1CCN(C(c2ccc(C#N)cc2)c2nnnn2C2CCCC2)CC1 (stereo not drawn),22.5% (inactive)
7,C=C(C(=O)c1ccccc1)C(CC(=O)c1ccccc1)c1ccccc1 (stereo not drawn),41.1% (active)
8,O=C(Nc1ccc(N2CCN(c3ncccc3C(F)(F)F)CC2)nc1)c1cccs1,7.03% (inactive)
9,COc1cccc(NC(=O)CN(C)C(=O)/C=C/c2cn(-c3ccccc3)nc2-c2ccc(OC)c(OC)c2)c1,-9.23% (inactive)
10,Cc1cc(C(C)(C)C)cc(C)c1Cn1c2[n+](c3ccc(C(F)(F)F)cc31)CCCCC2,21.3% (inactive)
11,COc1cccc2[nH]c(=O)c(-c3ccccc3)cc12,-36.1% (inactive)
12,Cc1c(P(=S)(c2ccccc2)c2ccccc2)[n+]2ccccc2n1CCc1ccccc1,22% (inactive)
13,O=C(NCc1cccs1)C1CCCN(C(=O)Nc2ccc(F)cc2)C1 (stereo not drawn),5.59% (inactive)
